Results published in ChEMBL document CHEMBL4513216, “Probing the Open Global Health Chemical Diversity Library for Multistage-Active Starting Points for Next-Generation Antimalarials” (ACS Infect Dis, 2020).
Hit rate of the full screen: of about 68,000 compounds, about 2,700 (4%) showed an effect of 50% or more. What follows is part of a selection rich in strong results, with near analogues and random picks from the rest.

system: Plasmodium berghei; test: Screen against P. berghei liver stage (PbLuc), transformed with Luciferase, at 2uM; type: functional, HepG2; conditions: tested at 2 uM

Structure (SMILES) | INHIBITION
CSCC(CCO)NC(=O)Nc1ccc(Br)cc1 (stereo not drawn) | -39.48%
COc1ccc(C(C(=O)O)N2CCC(O)(c3cccnc3)CC2)cc1Cl (stereo not drawn) | 55.39%
CCNc1nc(C)c(C(=O)N2CCC(C(O)Cc3ccccc3)CC2)s1 (stereo not drawn) | 15.73%
Nc1nc(NCCO)cc(N2CCc3c([nH]c4ccccc34)C2)n1 | -14.75%
CC(C)Oc1ccc(CN)c(C(F)(F)F)c1 | 28.94%
Cc1cc(-c2c(C)c(-c3cnn(C)c3)nc(N)c2C#N)oc1C | 23.43%
CCn1cncc1CNc1ccc(-c2nc(CC(C)C)no2)cn1 | -15.11%
CNC(=O)C(C)CN(C)C(=O)Nc1cc(F)cc(Br)c1 (stereo not drawn) | -0.47%
Cc1nn(C)c(N(C)C)c1CNCc1cccnc1OC(C)C | 53.98%
c1ncn(CC2CN(CCCOc3ccc4c(c3)OCO4)CCO2)n1 (stereo not drawn) | 53.98%
Cc1cc(C[C@@H]2COC[C@H]2NCc2ccccc2C(F)(F)F)on1 | 32.31%
CC(NC(=O)COc1cccc[n+]1[O-])C1CC1 (stereo not drawn) | 25.69%
CC(=O)N1CCC(c2cnc(-c3c(C)nn(C)c3C)cn2)CC1 | 34.06%
Cn1cc(N2CC3(CCN(Cc4ccccc4)CC3)OCC2=O)cn1 | 33.97%
COc1ccccc1CCN1CCCC(CN(C)Cc2cc(C)n[nH]2)C1 (stereo not drawn) | -24.74%
O=C(Nc1nccs1)C1CCCN1Cc1ccccn1 (stereo not drawn) | 12.47%
COCCCNC(=O)c1c(-n2cnnn2)sc2c1CCC2 | -0.44%
Cc1cccc(S(=O)(=O)N2CSCC2C(=O)NCC2CC2)c1 (stereo not drawn) | 3.89%
O=C(c1c[nH]cn1)N1CCC(F)(F)C2(CCN(c3ncccn3)C2)C1 (stereo not drawn) | 38%
Cc1ccnn1CC(=O)N(C)Cc1cnn(-c2ccccc2)c1 | 60.67%
CCc1nnc2n1CCN(C(=O)CN(C)C1CC1)C2 | -3.06%
CNC(=O)CN1C(=O)CCC12CCCN(Cc1ccccc1F)C2 (stereo not drawn) | -12.98%
COc1cc(C)ccc1C(=O)N1CCC2(CCC(=O)N(C(C)C)C2)CC1 | -4.62%

Structure (SMILES) | INHIBITION
CN(C)c1cc2c(nn1)CCN(C(=O)c1cc3c(s1)CCOC3)C2 | 56.05%
OC1(Cn2ccc3ncccc32)CCN(Cc2cc(F)cc(F)c2)CC1 | 31.56%
COc1cc(C(=O)N(Cc2cnn(C)c2)C(C)C)ccc1OCC(N)=O | -61.5%
CC1CCN(CC(O)CNc2ccccn2)CC1 (stereo not drawn) | 39.95%
CC(C)c1nn(C)c(N(C)C)c1CNCc1ccnn1C | 32.93%
CCN1CCN(C2CCN(Cc3ccc(Cl)s3)CC2)C1=O | 18.52%
O=C(O)C1CCCN(C(=O)CCn2ccc3c(Cl)cccc32)C1 (stereo not drawn) | -23.9%
CCS(=O)(=O)N1Cc2c(Cn3cccc3)nn(C(C)C)c2C1 | -24.79%
CN1CC(C(=O)NCc2cccnc2OCC(F)(F)F)CC1=O (stereo not drawn) | 9.21%
O=C(NCCc1ccncc1)[C@H]1C[C@@H]2CCN(c3nncs3)C[C@H]2O1 | 62.15%
COc1ccnc(N2CCN(C(=O)c3cscn3)CC2)n1 | 50.98%
Cc1noc(C)c1CNCC1COCc2c(-c3ccsc3)nnn2C1 (stereo not drawn) | 7.68%
CC1CCC(O)(CN2CCN(CCNC(=O)C3CCC3)CC2)CC1 (stereo not drawn) | -81.41%
CCc1cccc(OCC(=O)NC(C)c2nnc3n2CCC3)c1 (stereo not drawn) | 0.31%
Fc1cccc(C(NCc2ncc[nH]2)c2ccccc2)c1 (stereo not drawn) | 14.52%
C[C@@H](O)[C@H](NC(=O)c1csc2nc(-c3ccccc3F)cn12)C(N)=O | 16.95%
Cc1noc(C(C)C)c1C(=O)NCCCN1CCCC1 | -75.02%
COC(=O)c1ccc(N2CCN(C(=O)c3cnn(C)c3)C(C)C2)cc1 (stereo not drawn) | 47.57%
CN(C)CCN1CCN(C(=O)c2ccn(C)c(=O)c2)CC1 | 5.59%
Cn1cc(CNC2CCCN(Cc3noc(C4CC4)n3)C2)cn1 (stereo not drawn) | 2.08%
COCC[C@]1(O)CCN(Cc2ccccn2)C[C@H]1C | 5.39%
CC(c1cccnc1)N(C)Cc1ccccn1 (stereo not drawn) | -18.23%
O=C(C1CC=CC1)N1C[C@H]2CN(Cc3ccncc3)C(=O)[C@H]2C1 | 30.57%

Structure (SMILES) | INHIBITION
CC(C)c1ccc2c(c1)CCCN2C(=O)CN(C)S(C)(=O)=O | -20.21%
Cc1nc(CN2CCC(c3nc4cc(Cl)ccc4o3)CC2)oc1C | 29.16%
CN(C)S(=O)(=O)N1CCC(Oc2ccccn2)CC1 | -19.47%
COC(=O)c1ccc(N(C)C2CCC2)nn1 | 24.36%
CC(C)(CO)CCCNC(=O)NC1(C)Cc2ccccc2C1 | 29.87%
COCCNC(=O)CCNc1cc(C)nc(-c2ccncc2)n1 | 69.06%
Cc1ccc(C(=O)NCC(O)CN2CCCC2=O)c(C)c1 (stereo not drawn) | -40.9%
COCCCN1CCN(C(=O)C(c2cccc(F)c2)N(C)C)CC1 (stereo not drawn) | 60.13%
COCC1CN(C(=O)c2ccnnc2)Cc2c1cnn2C (stereo not drawn) | 6.57%
CSCC(=O)N1CCc2c(cnc(C)c2-c2noc(-c3cc[nH]n3)n2)C1 | 18.84%
CCOCC(O)CN1CCN(C(=O)c2ccncc2)CC1 (stereo not drawn) | 69.01%
COc1cc(OCC(=O)NCCc2ccccc2)cc(OC)c1OC | 28.85%
CCc1cc(NCCN2CCNC2=O)n2nccc2n1 | 25.69%
c1ccc(-c2nc(CCNCc3cccnc3)co2)cc1 | 30.88%
CCN1CCN(c2ccc(CNC(=O)c3cnn(C)c3C)cn2)CC1 | 21.83%
Cc1ccc(S(=O)(=O)NC(=O)C2(c3ccc(F)cc3)CCC2)c(C)c1 | -2.2%
Cc1nccn1-c1ccc(C(C)Nc2cnn(C)c(=O)c2Cl)cc1 (stereo not drawn) | 39.58%
Cc1cc(C)n(CC2(CNC(=O)C(c3ccccc3C)N(C)C)CC2)n1 (stereo not drawn) | -14.49%
CCCn1cnc2c1CN(S(=O)(=O)Cc1ccccc1)[C@H](C(=O)OC)C2 | 60.6%
Cc1nnc(CN(C)C2CCCN(Cc3noc(C4CC4)n3)C2)o1 (stereo not drawn) | 62.13%
COc1ccc(NC(=O)NCC(O)c2ccc(F)cc2F)c(OC)c1 (stereo not drawn) | 47.72%
CC(C)=CCCC(C)CN1CCC(n2cc(CO)nn2)CC1 (stereo not drawn) | 55.66%
